Experimental data from the supplement of paper PMC10338343.
± gives the standard deviation. Over roughly 8,200 sequences, “pre-steady-state target cleavage rate” has its median near 0.024; the highest 2% begin near 1.3. The sample holds the highest values, similar sequences and a random draw of the others, so the mix is not that of the screen.

Tested on: MIWI (PIWIL1) piRISC loaded with L1MC piRNA (30 nt)
Test: pre-steady-state target cleavage rate (min^-1); MIWI and MILI are mouse PIWI proteins and EfPiwi is from a freshwater sponge; tags in brackets are library labels; higher = faster piRNA-guided slicing of the target
Conditions: guide: L1MC piRNA 5'p-UAACUAAAUACUAUGCAAGCUGUAGGUCCU
Experimental: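 Cleave-'n-Seq: a library of target RNAs (target site embedded in constant flanks, ACAGCATTCCGCGTTAGTGATATCCG... 5' flank; DNA-blocked outside the site) at 0.1 nM was incubated with 1 nM active mouse MILI or MIWI piRISC (synthetic 5'-monophosphorylated piRNA guide) with or without 500 nM mouse GTSF1 at 33 °C for 1 min to 16 h. Uncleaved targets were sequenced and normalised to non-target controls, and the pooled three trials were fitted to a burst-and-steady-state model to give the pre-steady-state cleavage rate (min^-1; k3 is constrained to at most 1e-4). Sequence is the target site only; target names encode pairing extent (gX:gY) and contiguous / 1-mismatch / 2-mismatch / bulge geometry. Fits with R² ≤ 0 are excluded.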

[1] = auxiliary factor: none (no GTSF1)
[2] = auxiliary factor: 500 nM mouse GTSF1

Row | Sequence | pre-steady-state target cleavage rate [1] | pre-steady-state target cleavage rate [2]
1 | AGGACGAUCAGCUUGCAUAGUAUUUAGUUA | 0.0865 ± 0.016 | 1.43 ± 0.068
2 | UGGAGCUACAGCUUGCAUUGUAUUUAGUUA | 0.0337 ± 0.0068 | 0.934 ± 0.038
3 | UCCUGCUACAGGUUGCAUAGUAUUUAGUUA | 0.0257 ± 0.0052 | 1.03 ± 0.037
4 | AGGACCUACAGCAAGCAUAGUAUUUAGUUA | 0.0105 ± 0.0035 | 1.2 ± 0.069
5 | UCCUGGACCAGCUUGCAUAGUAUUUAGUUA | 0.0367 ± 0.0074 | 0.915 ± 0.048
6 | UGGACCUACCAGCUUGCAUAGUAUUUAGUUA | 0.0599 ± 0.013 | 1.25 ± 0.1
7 | UCCUGGAACAGCUUGCAUAGUAUCUUAGUUA | 0.0258 ± 0.0072 | 0.777 ± 0.046
8 | UCCUGGAACAGCUUGUAUAGUAUUUAGUUA | 0.0564 ± 0.012 | 1.37 ± 0.056
9 | AGGACCUACUGCUUGGAUAGUAUUUAGUUA | 0.061 ± 0.0085 | 1.34 ± 0.052
10 | UCCACCCUACAGCUUGCAUAGUAUUUAGUUA | 0.0575 ± 0.012 | 0.831 ± 0.055
11 | UCCACCUACAUCUUGCAUAGUAUUUAGUUA | 0.0567 ± 0.0096 | 0.85 ± 0.036
12 | AGGACCUACAGGUUGGAUAGUAUUUAGUUA | 0.0408 ± 0.0067 | 1.24 ± 0.079
13 | UCCUGGUACAGCUUGCAUAGUAUUAUCAAA [g7:g24:cont:t1A] | – | 0.124 ± 0.024
14 | UGGACCAUGAGCUUGCAUAGUAUUUAGUAA | 0.0285 ± 0.0075 | 0.675 ± 0.045
15 | UCCACCUACAGCUUGCAUAGUAAAAAGAAA | – | 0.102 ± 0.028
16 | UGCUGCUACAGCUUGCAUAGUAUUUAGUAA | 0.0204 ± 0.0041 | 0.875 ± 0.084
17 | AGGUCCUACAGCAUGCAUAGUAUUUAGUUA | 0.107 ± 0.026 | 1.33 ± 0.062
18 | UGCGACCUACAGCUUGCAUAGUAUUUAGUUA | 0.0975 ± 0.02 | 1.41 ± 0.057
19 | UGCACCUACAGCUUGCAUAGUAUUUAGUUA | 0.0865 ± 0.017 | 1.22 ± 0.11
20 | UCCUGGAUCAGGAAGCAUAGUAUUUAGUUA | – | 0.00993 ± 0.0028

Row | Sequence | pre-steady-state target cleavage rate [1] | pre-steady-state target cleavage rate [2]
21 | UCGACCUACAGCUUGCAUAGUAUUUAGUUUA | 0.0631 ± 0.0099 | 1.27 ± 0.058
22 | UGGACCUAGAGCUUGCUUAGUAUUUAGUUA | 0.0321 ± 0.0069 | 1.18 ± 0.095
23 | UCUACCUACAGCUUGCAUAGUAUUUAGUUA | 0.0731 ± 0.013 | 1.4 ± 0.043
24 | UCCUGGUACAGCAUGCAUAGUAUUUAGUAA | 0.00875 ± 0.0024 | 0.377 ± 0.04
25 | UCGACCUACAGCUUGCAUAGUAUUAUGUAA | – | 0.228 ± 0.057
26 | ACGACCUACAGCUUGCAUAGUAUUUAGAUA | 0.0521 ± 0.011 | 0.62 ± 0.044
27 | UGGACGUACUGCUUGCAUAGUAUUUAGUUA | 0.056 ± 0.0091 | 1.01 ± 0.051
28 | UCCUGGUACAGCUUGCAUCGUAUUUAGUUA | 0.0269 ± 0.0059 | 0.203 ± 0.024
29 | UCGACCUACUGCUUGCUUAGUAUUUAGUUA | 0.031 ± 0.0067 | 1.52 ± 0.061
30 | AAGGACCUACAGCUUGCAUAGUAUUUAGUUA | 0.0755 ± 0.014 | 1.29 ± 0.071
31 | UGGACCUGACAGCUUGCAUAGUAUUUAGUUA | 0.0824 ± 0.017 | 1.56 ± 0.12
32 | UGGAGGAACAGCUUGCAUAGUAUUUAGUUA | 0.0795 ± 0.015 | 1.26 ± 0.049
33 | UGGACCUACAGCUUGUCAUAGUAUUUAGUUA | 0.00373 ± 0.0033 | 0.706 ± 0.1
34 | AGGACCUACAGCUUGCAUAGUAUUAUAGUUA | 0.0707 ± 0.015 | 1.05 ± 0.078
35 | UCCUCCAACAGCUUGCAUAGUAUUUAGUUA | 0.0735 ± 0.013 | 1.37 ± 0.041
36 | UCCUGGAUGUCGAAGGAUAGUAUUUUGUUA | < 0.0001 | –
37 | UCCACCUACAGCAUGGAUAGUAUUUAGUUA | 0.0231 ± 0.0039 | 1.34 ± 0.062
38 | UGGACGUACAGCUUGCAUAGUAUUUUCAAA | 0.00471 ± 0.0022 | 0.213 ± 0.034
39 | UCCUACUACAGCUUGCAUAGUAUUUAGUUA | 0.057 ± 0.0085 | 0.886 ± 0.036
40 | UCCUGGAACAGCAUGCAUAGUAUUUACUUA | 0.0279 ± 0.0094 | 0.446 ± 0.045

Row | Sequence | pre-steady-state target cleavage rate [1] | pre-steady-state target cleavage rate [2]
41 | UCCUGGAUGUCGAACCAUAGAAUAUAGUUA | < 0.0001 | –
42 | UCCUCCUUCAGCAUGCAUAGUAUUUAGUUA | 0.0155 ± 0.0034 | 1.01 ± 0.043
43 | UCCACCUAGUCCUUGCAUAGUAUUUAGUAA | 0.00921 ± 0.0015 | 0.142 ± 0.021
44 | AGGACCGACAGCUUGCAUAGUAUUUAGUUA | 0.0903 ± 0.017 | 1.21 ± 0.058
45 | UCGACCUACAGCUUGGAUAGUAUUUAGAAA | 0.00679 ± 0.002 | 0.372 ± 0.044
46 | UCGCACCUACAGCUUGCAUAGUAUUUAGUUA | 0.0648 ± 0.015 | 1.06 ± 0.13
47 | AGGACGAUCAGCUUGCAUAGUAUUUAGAAA | 0.0104 ± 0.0037 | 0.384 ± 0.061
48 | UGGACCUCAGCUUGCAUAGUAUUUAGUUA | 0.055 ± 0.011 | 1.43 ± 0.094
49 | AGGACCUACAGCUUGCAUAGAUAUUUAGUUA | – | 0.143 ± 0.048
50 | UGGACCUACAGCUUGGAUAGUAUUUAGAUA | 0.0235 ± 0.0046 | 0.427 ± 0.05
51 | UCGACCCACAGCUUGCAUAGUAUUUAGUUA | 0.0644 ± 0.011 | 1.19 ± 0.044
52 | UGGACCAUACAGCUUGCAUAGUAUUUAGUUA | 0.0868 ± 0.013 | 1.3 ± 0.066
53 | AGGACCUACAGCUUGAAUAGUAUUUAGUUA | 0.0532 ± 0.01 | 1.44 ± 0.059
54 | UCCUGGAUGAGCAUGGAUAGUAUUUAGUUA | 0.0081 ± 0.0031 | 0.475 ± 0.042
55 | UCGACCUUGAGCUUGCAUAGUAUUUAGUUA | 0.0478 ± 0.0086 | 0.789 ± 0.057
56 | AGCACCUACACCUUGCAUAGUAUUUAGUUA | 0.0408 ± 0.0062 | 0.739 ± 0.074
57 | UCCACCUUCAGGUUGCAUAGUAUUUAGUUA | 0.0279 ± 0.0047 | 0.817 ± 0.1
58 | UCCACCUUCAGCUUGCUUAGUAUUUAGUUA | 0.0231 ± 0.005 | 1.16 ± 0.037
59 | UCCACCUACAGCUUCGCAUAGUAUUUAGUUA | 0.0118 ± 0.0027 | 0.911 ± 0.056
60 | UGGGCCUACAGCUUGCAUAGUAUUUAGUUA | 0.0716 ± 0.013 | 1.39 ± 0.08
